ChEMBL document CHEMBL4296182, “CO-ADD screening of NIH NCI Diversity Set V”
For part of these data: Potency and affinity values are given separately.

Experiments:
Staphylococcus aureus = test: Antibacterial activity against Staphylococcus aureus MRSA ATCC 43300 (CO-ADD:GP_020); MIC in CAMBH media using NBS plates, by Resazurin F(560/590); format: functional; details: Concentration 20 uM, ASSAY_TEST Inhibition of Bacterial Growth, detection method Resazurin, Fluorescence (ex560/em590), MEDIA CAMHB, plate type 384well, CORNING #3640, time 18 hr
Acinetobacter baumannii = test: Antibacterial activity against Acinetobacter baumannii ATCC 19606 (CO-ADD:GN_034); MIC in CAMBH media using NBS plates, by Resazurin F(560/590); format: functional; details: Concentration 20 uM, ASSAY_TEST Inhibition of Bacterial Growth, detection method Resazurin, Fluorescence (ex560/em590), MEDIA CAMHB, plate type 384well, CORNING #3640, time 18 hr
Escherichia coli = test: Antibacterial activity against Escherichia coli ATCC 25922 (CO-ADD:GN_001); MIC in CAMBH media using NBS plates, by Resazurin F(560/590); format: functional; details: Concentration 20 uM, ASSAY_TEST Inhibition of Bacterial Growth, detection method Resazurin, Fluorescence (ex560/em590), MEDIA CAMHB, plate type 384well, CORNING #3640, time 18 hr
Klebsiella pneumoniae = details: Concentration 20 uM; ASSAY_TEST Inhibition of Bacterial Growth; detection method Absorption (OD600); MEDIA CAMHB; plate type 384well; NBS; CORNING #3640; time 18 hr
Candida albicans = details: 20 µM
Cryptococcus neoformans = details: Concentration 20 uM; ASSAY_TEST Inhibition of Fungal Growth; detection method Resazurin; Absorption (OD600-OD570); plate type 384well; NBS; CORNING #3640

Row | SMILES | Inhibition (Staphylococcus aureus) | Inhibition (Acinetobacter baumannii) | Inhibition (Escherichia coli) | Inhibition (Klebsiella pneumoniae) | Inhibition (Candida albicans) | Inhibition (Cryptococcus neoformans)
1 | Cc1c(NC(=O)Nc2c(Cl)cccc2Cl)c(=O)n(-c2ccccc2)n1C | 9.25% | 9.07% | 6.32% | 8.26% | -0.35% | -0.01%
2 | FC(F)(F)c1cccc(-c2nc3nc(Cl)c(Cl)nc3[nH]2)c1 | -14.72% | 9.89% | 3.39% | 6.13% | 4.41% | 33.54%
3 | O=C(NN1CCCCC1)NN1CCCCC1 | 9.98% | 7.95% | 2.92% | -4.05% | 1.96% | -2.31%
4 | O=C(O)c1nn(-c2ccccc2-c2nnc(O)nc2O)c(=O)[nH]c1=O | 28.61% | 10.46% | 9.27% | 22.91% | 1.7% | 4.78%
5 | O=C(O)CSc1nc2ccccc2s1 | 14.28% | -9.51% | 3.19% | 0.1% | 13.9% | -12.74%
6 | CN1C(=O)c2ccccc2Cc2c(NCc3ccccc3)ncnc21 | 11.35% | 7.35% | 1.48% | 18.62% | 6.22% | -9.85%
7 | CC(=O)O.COc1ccc2nccc(/C=C/c3ccnc4ccc(OC)cc34)c2c1 | 1.03% | -11.4% | 10.64% | 6.2% | 5.73% | -5.13%
8 | CSc1cccc(NC(=O)Nc2ccccc2C(N)=O)c1 | 1.7% | 10.06% | 13.89% | 12.71% | -0.32% | -13.91%
9 | Cc1cc(NC(=O)OC(C)C)ccc1-c1ccc(NC(=O)OC(C)C)cc1C | 6.05% | 1.04% | -21.51% | 2.57% | 2.22% | 33.06%
10 | CCCCSc1[nH]cnc2nncc1-2 | -2.6% | -0.75% | 12.29% | -0.95% | 4.01% | -16.47%
11 | CSc1nc2nc(C(O)c3ccccc3)nc-2c[nH]1 (configuration not stated) | 9.64% | 6.4% | -14.24% | 16.25% | 8.94% | 28.87%
12 | O=c1oc2c(cc1O)oc(=O)c1cc(O)c(O)c(O)c12 | 7.4% | 17.2% | 5.53% | 31.38% | 14.8% | -7.17%
13 | COc1ccc(C2C3=C(COC3=O)Oc3cc4c(cc32)OCO4)cc1OC (configuration not stated) | 25.54% | -8.11% | 12.52% | 17.02% | 0.53% | -1.21%
14 | CC(=O)Nc1ccc(S(=O)(=O)N=S(C)C)cc1 | 11.09% | 5.41% | 5.54% | 15.05% | 3.87% | -12.86%
15 | C(=C\CSc1ccccn1)/CSc1ccccn1 | 10.81% | -13.92% | 9.4% | 8.71% | 2.49% | -12.06%
16 | O=C1c2ccccc2NC(c2cc(Cl)cc(Cl)c2O)N1CCc1ccccn1 (configuration not stated) | 27.48% | -1.5% | 9.13% | 12.19% | 2.81% | -0.4%
17 | Clc1nc(NCCc2ccccc2)c2c[nH]nc2n1 | 2.77% | 12.4% | 0.9% | 13.65% | 5.89% | -10.39%
18 | CC1=NN(c2ccccc2)C(=O)C1C(=S)SC1CC(=O)NC1=O (configuration not stated) | 3.9% | 14.97% | -13.13% | 16.67% | 6.57% | 3.97%
19 | CN(C)c1ccc(/C=C/C(=O)c2cc(Cl)ccc2O)cc1 | 14.9% | -19.64% | 10.48% | 1% | 8.13% | -6.08%
20 | CC(C1=C(CCN(C)C)Cc2ccccc21)c1ccccn1.O=C(O)/C=C\C(=O)O (configuration not stated) [DIMETHINDENE MALEATE] | 21.63% | -11.43% | 16.27% | 18.33% | 1.91% | -1.76%
21 | OCC(O)C1OCOC(C(O)CO)C1O (configuration not stated) | 14.61% | -8.42% | 9.4% | 8.21% | 0.45% | -5.49%
22 | O=S1(=O)CCN(Cc2ccccn2)CC1 | 22.86% | 16.69% | 26.77% | 2.99% | 2.84% | 12.19%
